This is a sample that favours compounds with a hit; in the whole collection about 17% have one here.
HepG2 tox: kills HepG2 cells in TGF-b inhibitor counter-screen; HepG2 CAGA-GFP viability, ATP luminescence, 18 h; Potency, µM (doses to about 46.1 µM), without a hit: top-dose activity change, negative = cytotoxicity, usual class: cytotoxic; 410,000 tested, 0.76% active; AID 588856
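HepG2 CAGA-GFP cells (1000/well, DMEM with 1% FBS) received compound, then TGF-beta at 500 pg/mL final, and were incubated 18 hours at 37 degrees C. Viability was read by CellTiter-Glo luminescence. Media-only wells were set as complete cell-killing and DMSO as no toxicity.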
HT1080-NT tox: kills 2HG-producing HT-1080-NT fibrosarcoma cells; HT-1080-NT fibrosarcoma viability, CellTiter-Glo ATP luminescence, 48 h; Potency, µM (doses to about 46.1 µM), for the others: top-dose activity, negative = less viability, actives largely listed as cytotoxic; 360,000 tested, 1.6% active; AID 686970;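 note: NT is the 2HG producing partner of a matched IDH1 knockdown line; 0% = DMSO-treated cells and -100% = media-only wells without cells; nearly all actives have a fitted effect of over 55% in size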
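Viability of the 2HG-overproducing fibrosarcoma line after 48 hours of compound exposure at 37 degrees C was determined by luminescence with CellTiter-Glo, and concentration-effect curves were then fitted and categorized.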
HT1080 IDH1KD tx: HT-1080 IDH1 knockdown cell toxicity (counter line); 360,000 tested, 2% active; Potency, µM (top dose mostly 46.1 µM), without a hit: top-dose activity, negative = toxicity, hits mostly cytotoxic; AID 686971; HT-1080 IDH1 knockdown viability, ATP luminescence, 48 h;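 note: 0% = DMSO wells and -100% = cell-free medium wells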
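Luminescent ATP read-out (CellTiter-Glo, 10 min at room temperature) after 48 h compound exposure at 37 °C gave viability of IDH1-knockdown HT-1080 cells. Activity was normalised to DMSO and cell-free wells, then fitted as concentration-response curves.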
TGFb inhibitor: blocks TGF-b signaling. AID 588855. HepG2 CAGA-GFP TGF-b/SMAD3 reporter, GFP fluorescence, 18 h; TGF-beta stimulated, 500 pg/mL final. 410,000 tested, 1.2% active. Potency, µM (top dose mostly 46.1 µM), for inactives: top-dose activity, negative = inhibition, actives largely listed as inhibitors; note: % is set by controls: 0 for no effect and ±100 for the full control effect; nearly all actives have a fitted effect of over 65% in size
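Smad-responsive CAGA-GFP expression was quantified in HEPG2 cells exposed to compounds and 500 pg/mL final TGF-beta for 18 h at 37 degrees C; unstimulated wells defined full inhibition.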
DT40 TDP1 no CPT: qHTS for Inhibitors of human tyrosyl-DNA phosphodiesterase 1 (TDP1): qHTS in cells in absence of CPT; DT40 Tdp1-/- hTDP1 cells, no CPT, ATP luminescence, 48 h; Potency, µM (top dose mostly 46.2 µM), without a hit: at the highest dose activity change, negative = growth inhibition, hits mostly inhibitors; 420,000 tested, 15% active; AID 686978, 2013; note: % is set by controls: 0 for no effect and ±100 for the full control effect; nearly all actives have a fitted effect of over 55% in size
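Readout: luminescence from CellTiter-Glo after 30 min in the dark at RT. Cells: DT40 Tdp1-/- with stable hTDP1, 400/well. Exposure: compounds alone, ≥48 hr, 37 °C.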
DT40 TDP1 CPT: DT40-hTDP1 cell growth loss with CPT. Potency, µM (top dose mostly 46.2 µM), inactives show at the top dose activity change, negative = growth inhibition, actives largely listed as inhibitors. chicken DT40 Tdp1-/-;hTDP1 cells + 20 nM CPT, ATP luminescence, 48 h. 420,000 tested, 12% active; note: % is set by controls: 0 for no effect and ±100 for the full control effect; nearly all actives have a fitted effect of over 55% in size
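Cell growth measured by CellTiter-Glo luminescence after a minimum 48 h, 37 C compound exposure with 20 nM CPT in Tdp1-knockout DT40 cells stably expressing hTDP1, seeded 400/well; qHTS titration format.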
An asterisk follows results filed as active; ? = inconclusive; nt = no result given; ! = a repeat was not active; [ ] = remark or other dose. Calls come from the whole dose curve; as a rule, active = well fitted curve in the direction sought with a large enough effect; inconclusive = small, poorly fitted or top-dose-only effect, or another doubt; inactive = no such curve, though single readings can be large; an effect the other way counts as inactive or inconclusive. Potency is the fitted concentration of half-maximal effect.

SMILES	HepG2 tox	HT1080-NT tox	HT1080 IDH1KD tx	TGFb inhibitor	DT40 TDP1 no CPT	DT40 TDP1 CPT
COc1cc(/C=C2\SC(N)=NC2=O)ccc1O	-1%	?	18µM*	?	4.6µM*	12µM*
Cc1cccc(Cn2c(=O)n(-c3ccccc3C)c(=O)c3c2c2cc(C)ccc2n3C)c1	-22%	nt	nt	-14%	21µM*	23µM*
Nc1c(C(=O)NCc2ccc3c(c2)OCO3)c2nc3ccccc3nc2n1CCCN1CCOCC1	11µM*	?	7%[9.24 µM]	?	?	23µM*
Cc1ccc(C)c(-n2ccnc2SCC(=O)c2c(N)n(C3CC3)c(=O)[nH]c2=O)c1	-22%	-4%[9.24 µM]	-15%	-15%	?	?
O=C(CSc1nncs1)Nc1ccc(N2CCCCC2)cc1	-6%	6%	-6%	-10%	16µM*	?
Cc1nc(NC(=O)C23CC4CC(CC(C4)C2)C3)sc1Cc1ccc2c(c1)OCO2	0%	-1%	-12%	?	21µM*	?
COc1cc(NC(c2ccccc2)c2ccccc2)cc(OC)c1OC	-31%	-5%	0%	1%	-20%	9%
COc1ccc(-c2nc3cc(C)ccc3cc2CN(C(=O)c2csc(C)n2)C2CC2)cc1OC	nt	nt	nt	nt	-20%	9%[9.04 µM]
CCCCn1nc(C(=O)N2CCN(S(=O)(=O)c3ccccc3)CC2)c2ccccc2c1=O	40%	-3%	1%	0%	15µM*	?
Cc1ccc(C)c(C(=O)COc2ncnc3ccccc23)c1	-25%	-24%	-15%	-17%	?	18µM*
Cc1cccc(CCNC(=O)CCc2c(C)nc3c(c(C)nn3-c3ccccc3)c2C)c1	1%	nt	nt	5%	15µM*	12µM*
CCOC(=O)c1c(NC(=O)c2ccc(OC)c(OC)c2)sc2c1CCCCC2	-35%	nt	nt	7%	?	?
CC(c1ccccc1)c1nnc(NC(=O)c2ccc3c(c2)OCO3)s1 (stereo not drawn)	-29%	-1%	?	-10%	18µM*	?
CCNc1ccc(C(=O)OCC(=O)N(Cc2ccccc2)C(C)(C)C)cc1[N+](=O)[O-]	6%	14%	14%	3%	?	15µM*
O=C(NCCN1CCCC1)c1ccc2c(c1)N(Cc1cccc(Cl)c1)C(=O)c1ccccc1S2(=O)=O	-18%	-20%	?	5%	5%	?
Cc1ccc(C)c(Cn2c(C(=O)OC(C)C)cc3c2ccn3C)c1	-27%	-7%	-9%	-23%	?	-18%
COCCN1C(=O)CSCC1(C)C(=O)Nc1c(C)cccc1C (stereo not drawn)	nt	10%	6%	nt	10%	25%
CCn1c(O)c(/C=N/N=C/c2ccc(OC)cc2)c2cc(C3=NNC(=O)CC3)ccc21	-9%	16%	14%	9%	-1%	1%
Cc1ccccc1C(=O)N1N=C(c2cccc(NS(C)(=O)=O)c2)CC1c1cccs1 (stereo not drawn)	-5%	-5%	-1%	8%	-24%	-27%
CCCCN(C)C(=O)c1cccc(OC2CCN(CC(C)(C)C)CC2)c1	-12%	2%	3%	-16%	?	?
CCOc1cccc2cc(C(=O)NCc3ccc(C)cc3)c(=N)oc12	0%	1%	-1%	1%	4.1µM*	?
COc1ccc(N=C2C(=Nc3ccc(OC)cc3)N(c3ccc(OC)cc3)C(=S)N2C(=O)c2ccc(OC)cc2)cc1	-14%	-6%	1%	0%	18µM*	?
CCN(CC(=O)Nc1c(F)cccc1F)C(=O)c1cc2ccccc2oc1=O	-2%	32%	6%	-10%	3%	-2%
C=CCN(C(C(=O)OC)C(C)C)S(=O)(=O)CCl (stereo not drawn)	4%	nt	nt	0%	nt	nt
O=C(O)C1C2C=CC(O2)C1C(=O)Nc1ccc(S(=O)(=O)N2CCc3ccccc32)cc1 (stereo not drawn)	2%	-6%	-11%	-1%	-10%	-22%
SMILES	HepG2 tox	HT1080-NT tox	HT1080 IDH1KD tx	TGFb inhibitor	DT40 TDP1 no CPT	DT40 TDP1 CPT
O=C(CN1C(=O)COc2ccccc2C1=O)c1ccc2c(c1)OCCO2	16%	12%	8%	6%	2%	3%
COc1ccccc1NC(=O)CC(=O)c1cccc([N+](=O)[O-])c1	4%	6%	6%	20%	-29%	9%
Nc1c2c(nc3ccccc13)CCCC2	-4%	-1%	0%	2%	18µM*!	17µM*!
N#CCCn1cc(C(=O)N2CCCCC2)c(-c2cccc([N+](=O)[O-])c2)n1	-72%	0%	16%	?	-12%	-24%
CN(C)CCNC(=O)c1coc(=O)c(Br)c1	3%	-2%	-4%	0%	5.8µM*	2.3µM*
C=CCn1c(COc2ccc(Cl)cc2)nnc1SCC(=O)N1CC(=O)Nc2ccccc21	-38%	4%	1%	-9%	-27%	-27%
Cc1cccc(C)c1OC(=O)CN(c1ccc(Cl)cc1)S(C)(=O)=O	-12%	-9%	-13%	-17%	?	?
CC(C)CNC(=S)N(CCO)Cc1cc2cc3c(cc2[nH]c1=O)OCO3	-47%	3%	10%	?	0%	9%
Cc1ccc(-c2c[n+](Cc3ccc(Cl)c(Cl)c3)c3n2CCC3)cc1	3%	?	?	?	0.52µM*	0.58µM*
COc1ccccc1NC(=S)NC1CCC(CC2CCC(NC(=S)Nc3ccccc3OC)CC2)CC1 (stereo not drawn)	-9%	1%	-3%	-7%	13µM*	10µM*
CC(C)(C)NCc1cc(Br)ccc1OCc1cccs1	-6%	-22%	-11%	11%	?	?
O=C1NC(c2cccc3ccccc23)Nc2ccc(Cl)cc21 (stereo not drawn)	-6%	0.58µM*	0.52µM*	4µM*	0.58µM*	0.46µM*
O=C(O)C1C2OC3C(OC(=O)C31)C2Br (stereo not drawn)	9%	8%	7%	1%	-6%	-2%
Cn1ccc2ccc(C3=CC(=O)C[C@H](c4ccc(F)cc4)C3)cc21	-11%	-5%	7%	-1%	18µM*	7.3µM*

Source: PubChem
